Only some compounds are listed: those with a hit (about 2.6% of all), similar ones and a draw of the others.
Exocytosis inh = LAMP-1 surface exposure blockers, TALL-104 cells – cell-based, flow cytometry, MLPCN library, primary screen; TALL-104 LAMP-1 surface exposure; cells stimulated with thapsigargin and PMA; inhibition, % at 10 µM; actives 0.66% (n = 360,000);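 active means inhibition above about 55%, limit read from the data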
NOD2 RIPK2 PPI = NOD2-RIPK2 binding disruptors in cells, primary screen, fluorescence, CHO cells, BLA complementation | CCF4 ratio | inhibition, % at 4.98 µM | actives 0.38% (n = 360,000) | AID 624267, 2012; in the data active means inhibition above about 21%;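 further: 0% = vehicle only and 100% = reference blocker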
Target sequence (O43353 whole entry, looked up): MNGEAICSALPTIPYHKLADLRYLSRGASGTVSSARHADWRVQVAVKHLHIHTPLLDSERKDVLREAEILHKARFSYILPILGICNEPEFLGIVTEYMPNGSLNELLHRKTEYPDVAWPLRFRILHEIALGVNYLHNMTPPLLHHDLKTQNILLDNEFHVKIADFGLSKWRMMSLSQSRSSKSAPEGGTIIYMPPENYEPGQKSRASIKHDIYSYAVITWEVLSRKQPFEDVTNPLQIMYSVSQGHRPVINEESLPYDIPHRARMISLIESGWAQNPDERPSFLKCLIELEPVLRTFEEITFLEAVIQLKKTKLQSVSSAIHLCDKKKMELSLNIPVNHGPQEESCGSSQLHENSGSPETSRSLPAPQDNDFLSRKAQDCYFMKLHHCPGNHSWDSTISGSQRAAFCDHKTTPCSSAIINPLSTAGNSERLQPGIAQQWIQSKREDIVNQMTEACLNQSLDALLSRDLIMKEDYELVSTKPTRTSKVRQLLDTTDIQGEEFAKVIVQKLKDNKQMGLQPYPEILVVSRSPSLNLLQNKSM
PRMT1 inh = PRMT1 methyltransferase inhibitors, primary screen, biochemical, fluorescence polarization; recombinant PRMT1, activity-based probe fluorescence polarization; inhibition, % at 2.79 µM; actives 1.3% (n = 370,000);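 active means inhibition above about 21% made by adding two undisclosed values, limit read from the data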
TLR9-MyD88 inh = inhibitors of TLR9-MyD88 association in cells, primary screen, cell-based, CHO, BLA complementation, fluorescence. Toll-like receptor 9 (Homo sapiens) + Myeloid differentiation primary response protein …. CCF4 FRET ratio. inhibition, % at 4.98 µM. actives 0.21% (n = 340,000);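 active means inhibition above the mean over all tested compounds plus 3 SD, cut at about 21% in these data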;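 further: 0% = DMSO only wells and 100% = clavulanate BLA inhibitor control wells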
TLR4-MyD88 BLA = inhibitors of TLR4-MyD88 association in cells, primary screen, cell-based, HeLa CL3-4, BLA complementation, FRET ratio | HeLa CL3-4 TLR4/MyD88 BLA complementation | inhibition, % at 8.4 µM | actives 0.18% (n = 200,000); in the data active means inhibition above about 25%;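 further: 0% = vehicle and 100% = reference inhibitor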
ABHD5 PLIN5 PPI = ABHD5-PLIN5 interaction inhibitors, primary screen, cell lysate, split luciferase complementation, luminescence. Split G. princeps luciferase complementation, 4 h. inhibition, % at 4 µM. actives 0.78% (n = 360,000);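 active means inhibition above the mean inhibition across every tested compound plus 3 SD, cut at about 22% in these data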;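 further: 0% = DMSO only wells and the 100% control is not disclosed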
PRMT1 confirm = PRMT1 methyltransferase inhibitors, confirmation, biochemical, fluorescence polarization, triplicate. inhibition, % at 2.79 µM. actives 42% (n = 3,300). AID 687036, 2013. shares compounds with PRMT1 inh. recombinant His-PRMT1, activity-based probe fluorescence polarization;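 active means mean inhibition across replicates above the hit cutoff derived for the earlier primary screen, cut at about 22% in these data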
* = called active by the depositor; · = not tested or not shown.

SMILES	Exocytosis inh	NOD2 RIPK2 PPI	PRMT1 inh	TLR9-MyD88 inh	TLR4-MyD88 BLA	ABHD5 PLIN5 PPI	PRMT1 confirm
Fc1cc(F)c(C2SCCN2C(=S)Nc2cccc(C(F)(F)F)c2)c(F)c1 (stereo not given)	3	-4	78*	-5	·	-11	9
S=c1[nH]nc(-c2ccco2)n1/N=C/c1ccc(Cl)cc1	6	-6	25*	-1	4	0	20
COc1cc(/C=C2/C(=O)NN(c3ccc(Cl)c(Cl)c3)C2=O)cc([N+](=O)[O-])c1O	-3	4	26*	3	·	-1	16
CC(=O)Oc1ccc2c(=O)c(-c3ccccc3)coc2c1	2	12	-1	8	-7	4	·
CC(=O)c1cc(-c2ccc(S(C)(=O)=O)cc2)c(=O)n2c1CCC2	·	·	-1	·	·	·	·
CCN1CCN(c2sc(S(C)(=O)=O)nc2S(=O)(=O)c2ccc(C)cc2)CC1	5	9	-4	-3	·	-1	·
CC[C@H](NC(=O)[C@H]1O[C@@H](n2cnc3c(=O)[nH]c(N)nc32)[C@H](O)[C@@H]1O)c1ccccc1	·	·	8	·	·	·	·
Cc1ccc(Cn2cc(CN(C(C)(C)C)S(=O)(=O)c3ccccc3Br)nn2)cc1	·	·	1	·	·	·	·
c1ccc(-c2nc(-c3ccco3)cs2)nc1	0	-4	51*	8	-5	12	1
CCOc1ccc(N2C(=O)CC(NCCNc3ccc([N+](=O)[O-])cn3)C2=O)cc1 (stereo not given)	-2	6	49*	-4	2	3	7
CCOC(=O)C1CSCCS(=O)(=O)N1Cc1cccc(Cl)c1 (stereo not given)	·	·	0	·	·	·	·
CC(C)Cn1c([N+](=O)[O-])nc2c1c(=O)[nH]c(=O)n2C	2	5	-2	1	·	-7	·
COC(=O)[C@@H]1C[C@@]2(c3ccccc3)c3ccccc3N(S(=O)(=O)c3ccccc3)[C@H]2N1C(=O)CNC/C=C(\C)CCC=C(C)C	·	·	0	·	·	·	·
O=[N+]([O-])c1cccc(SSc2cccc([N+](=O)[O-])c2)c1	-4	0	83*	5	·	36*	95*
COC(=O)C(NNc1ccccc1C)(NC(=O)c1ccc(F)cc1)C(F)(F)F (stereo not given)	4	-1	50*	-2	-6	13	10
NC(CSS(=O)(=O)O)=NCCC12CC3CC(CC(O)(C3)C1)C2	1	-10	41*	-11	-1	-30	44*
O=[N+]([O-])c1cccc(N=Cc2sc3ccccc3c2O)c1	·	·	40*	·	3	·	25*
Cc1cc(C)n2nc(N)c(N=Nc3cccc(Cl)c3)c2n1	4	2	58*	5	0	5	0
O=C(CC(SCCO)c1ccc(F)cc1)c1ccco1 (stereo not given)	-11	-3	33*	-9	2	15	30*
CCOC(=O)c1sc(N)c(C(=O)Nc2ccccc2OC)c1C	-3	8	26*	-3	0	-11	7
Cc1c(-n2c(O)c(C3=c4ccccc4=NC3=O)sc2=O)c(=O)n(-c2ccccc2)n1C	-3	-1	3	0	-5	-4	·
COc1ccccc1NC(=O)c1cc(=O)[nH]c2ccccc12	-4	-13	25*	11	·	-16	6
COc1cc(Cl)ccc1NC(=S)N(CCCN1CCOCC1)Cc1cn(C)c2ccccc12	10	-3	34*	-4	-13	3	37*
N#Cc1c(N(CCO)CCO)nc(N)c2c(N)nc3c(c12)CC(=O)N3CC1CCCO1 (stereo not given)	-2	-9	30*	7	·	7	14
CCCC(=O)OC[C@H]1CN(C2CCCC2)S(=O)(=O)c2c(Oc3ccc(C(C)(C)C)cc3)cccc2O1	·	·	0	·	·	·	·
SMILES	Exocytosis inh	NOD2 RIPK2 PPI	PRMT1 inh	TLR9-MyD88 inh	TLR4-MyD88 BLA	ABHD5 PLIN5 PPI	PRMT1 confirm
O=C1C(Cl)=C(N2CCC(C(=O)O)CC2)C(=O)c2ccccc21	38	-6	·	5	·	-22	·
COc1ccc(N=Cc2nc(-c3ccccc3)oc2OC(C)=O)cc1	39	2	3	1	·	-5	·
Cc1c(Br)c(=O)oc2c(Br)c(O)c(O)cc12	-3	1	29*	13	-2	3	35*
CC1CCCN(C(=O)c2nn(C)c3c2CSc2ccccc2-3)C1 (stereo not given)	4	-5	31*	2	·	7	37*
COC(=O)[C@]12C[C@H](CC(=O)NCCc3ccccc3OC)C(=O)N(Cc3ccccc3)C1=C[C@H](C1CCCC1)O[C@@H]2C	·	·	-2	·	·	·	·
Cc1ccc(OCc2nnc(SCC(=O)Nc3ccc(OCc4ccccc4)cc3)n2-c2ccc(Cl)cc2)cc1	·	·	4	·	·	·	·
O=C1CCCC2=C1C(c1cccs1)Nc1ccc3ncccc3c12 (stereo not given)	-3	-8	4	6	10	9	·
COc1ccc(-n2ccnc(SCC(=O)NCc3ccccc3Cl)c2=O)cc1	4	-12	88*	-17	·	-17	14
Cc1ccc(S(=O)(=O)N2CCOCC2)cc1NC(=O)CSc1nnc(C2CC2)n1C1CC1	1	-10	-1	-9	·	-16	·
CCCC(=O)NCc1ccc2c(c1)cc(C)n2C	-2	-9	7	3	-1	-2	·
CCN(CC)CCCNC(=O)c1ccccc1C	-2	-15	-3	-7	-3	5	·
COc1ccc(Cc2nc3ccc(C(=O)NC(C)c4cn(C)nc4C)cc3o2)cc1 (stereo not given)	-1	-6	0	-3	·	17	·
Cc1c(N=C2C=C(Br)C(=O)C(Br)=C2)c(=O)n(-c2ccccc2)n1C	7	-4	61*	-3	-9	-18	49*
CCCCNC(=O)COC(=O)c1c2c(nc3ccccc13)CCC2	15	2	1	3	·	-4	·
Cc1cc2c(cc1C)/C(=C\C(N)=O)NC(C)(C)C2	-2	-4	26*	-7	1	-1	34*
CC(=O)Nc1ccc(S(=O)(=O)NC(C)C(=O)NC(C)c2ccccc2)cc1 (stereo not given)	0	-10	44*	-9	11	-9	55*
O=C(Nc1cc(Cl)ccc1F)C1CCCN(c2nnc(-n3cccc3)s2)C1 (stereo not given)	·	·	0	·	·	·	·
Cc1ccc(F)cc1NC(=O)CSCc1nc2sc(C)c(C)c2c(=O)[nH]1	-7	3	34*	-2	·	-12	38*
COc1ccc(N2CCOCC2)c(NC(=O)c2cccnc2)c1	-6	-18	-1	-17	·	3	·
CCOc1cc(/C=C2\CCCc3c2nc2ccccc2c3C(=O)O)ccc1OC	-7	-14	117*	-8	·	-2	0

Screens from PubChem.
